Records with an inconclusive call do not appear. Calls of active or inactive are those of the source. Rule for the calls: active = hit-call score of the fitted dose curve at least 0.9, where 1 is the maximum; inconclusive = response in the unintended direction; inactive = score below 0.9.
target: rainbow trout Glucocorticoid Receptor (GR), nr3c1 (gene 100136786) (UniProt P49843); test: ATG_rtGR_EcoTox2: Attagene TRANS-FACTORIAL EcoTox-2 HepG2 Assay for rainbow trout Glucocorticoid Receptor (GR)
Procedure: ATG_EcoTox2 is a cell-based, multiplexed assay created by modifying the existing Attagene TRANS-FACTORIAL system to include a panel of nuclear receptors from some or all the following species: human (Homo sapiens), african clawed frog (Xenopus laevis), rainbow trout (Oncorhynchus mykiss), japanese medaka (Oryzias latipes), and zebrafish (Danio rerio). The ECOTOX2-FACTORIAL format uses HepG2, a human liver cell line, with measurements taken at 24 hours after chemical dosing in a 24-well plate. ATG_rtGR_EcoTox2 is one of 29 assay components calculated in the ATG_EcoTox2 assay. It is designed to make measurements of mRNA induction, a form of inducible reporter, as detected with fluorescence intensity signals by Reverse transcription polymerase chain reaction (RT-PCR) and Capillary electrophoresis technology.The assay endpoint ATG_rtGR_EcoTox2 was analyzed in the positive analysis fitting direction relative to DMSO as the negative control and baseline of activity. Using a type of inducible reporter, measures of mRNA for gain-of-signal activity can be used to understand the reporter gene at the transcription factor-level as they relate to the gene for glucocorticoid receptor. Furthermore, this assay endpoint can be referred to as a primary readout, because this assay has produced multiple assay endpoints where this one serves a reporter gene function. To generalize the intended target to other relatable targets, this assay endpoint is annotated to the nuclear receptor intended target family, where the subfamily is steroidal.
Human liver HepG2 cells are transiently transfected with multiple reporter transcription units (MRTUs) in 6-well plates using FuGene 6 reagent (Roche; 3 ml FuGene/1 mg DNA). The MRTU constructs are regulated by a cis-regulating element (promoter). Each RTU expresses a GAL4-UAS that regulates the transcription of a nearby target reporter gene sequence. A major difference between the CIS and TRANS system is that in CIS activities of endogenous TFs are measured, whereas the TRANS assay evaluates changes in activities of exogenous, chimeric NR-Gal4 proteins. […] At the end of 24 hour incubation, total RNA was isolated using TriZol reagent (Invitrogen). The isolated RNA is then reverse-transcribed using oligo(dT) primer and Mo-MLV reverse transcriptase (Invitrogen) with DNAse I (Ambion) treatment for 30 min. The one-tenth of the produced cDNA was amplified by PCR using Taq DNA polymerase (Invitrogen) and two reporter sequence-specific primers. The PCR products were fluorescently labeled by primer extension with 6-arboxyfluorescein (6-FAM) 5'-labeled reporter sequence-specific primer (2 min at 95 C, 20 s at 68 C and 10 min at 72 C) and these products were digested with 5U of HpaI (New England Biolabs) for 2h at 37 C. The fragments were purified using Qiaquick PCR columns (Qiagen), analyzed on an ABI 3130xL genetic analyzer (Applied Biosystems) with peak positions identified by using a set of X-rhodamine (ROX)-labeled MapMarker1000 molecular weight standards (BioVentures). The raw capillary electrophoresis data was processed using Attagraph software (Attagene).

rainbow trout Glucocorticoid Receptor (GR), nr3c1 (gene 100136786), sequence (P49843 whole entry, looked up): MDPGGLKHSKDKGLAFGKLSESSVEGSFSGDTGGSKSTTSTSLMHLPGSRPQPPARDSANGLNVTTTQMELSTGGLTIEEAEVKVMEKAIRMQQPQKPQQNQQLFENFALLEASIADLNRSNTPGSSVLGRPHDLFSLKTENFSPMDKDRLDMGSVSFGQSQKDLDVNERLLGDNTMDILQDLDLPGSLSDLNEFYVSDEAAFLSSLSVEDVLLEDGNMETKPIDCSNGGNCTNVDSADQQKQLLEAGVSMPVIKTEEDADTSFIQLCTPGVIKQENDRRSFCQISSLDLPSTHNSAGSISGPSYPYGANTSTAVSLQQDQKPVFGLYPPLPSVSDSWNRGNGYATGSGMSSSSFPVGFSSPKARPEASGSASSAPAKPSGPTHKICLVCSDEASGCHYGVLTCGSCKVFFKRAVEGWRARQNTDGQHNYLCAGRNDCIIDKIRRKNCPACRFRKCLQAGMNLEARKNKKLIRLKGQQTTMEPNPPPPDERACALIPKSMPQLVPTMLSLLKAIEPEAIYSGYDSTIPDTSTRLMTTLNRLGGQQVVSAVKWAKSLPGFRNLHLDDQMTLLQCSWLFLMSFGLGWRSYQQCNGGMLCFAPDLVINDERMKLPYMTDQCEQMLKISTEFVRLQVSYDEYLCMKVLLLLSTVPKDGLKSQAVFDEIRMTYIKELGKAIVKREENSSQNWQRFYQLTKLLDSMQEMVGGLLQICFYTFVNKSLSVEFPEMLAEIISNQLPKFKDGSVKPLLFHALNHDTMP

Row | Structure (SMILES) | outcome | AC50
1 | C=C(c1ccc(C(=O)O)cc1)c1cc2c(cc1C)C(C)(C)CCC2(C)C | inactive | –
2 | CC(C)(Oc1ccc(Cl)cc1)C(=O)O | inactive | –
3 | CC(C)OC(=O)C(C)(C)Oc1ccc(C(=O)c2ccc(Cl)cc2)cc1 | inactive | –
4 | CC(c1cc2ccccc2s1)N(O)C(N)=O (stereo unspecified) | inactive | –
5 | Cc1ccc(C)c(OCCCC(C)(C)C(=O)O)c1 | inactive | –
6 | C[C@@H]1C[C@H]2[C@@H]3CCC4=CC(=O)C=C[C@]4(C)[C@@]3(F)[C@@H](O)C[C@]2(C)[C@@]1(O)C(=O)COP(=O)(O)O | – | 20.6 nM (active)

Source: PubChem BioAssay AID2284333 (EPA ToxCast)
